Reference: PubChem BioAssay (NCI)
Where “and” joins values, the source holds several entries; their conditions need not be identical. Equal entries are not always repeated. Compounds without any hit were thinned out: in the full panel of roughly 83,000, 20% have a hit.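 Single-dose data. Exposure time 48 hours. Values below 10 considered active.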 Calls of active or inactive are those of the source.

Columns and labels:
Test in all cases: NCI-60 one-dose screen, 48 h (100 = growth as untreated, 0 = no growth, -100 = all killed)
Settings in all cases: 10 µM unless noted
[1] = tested on: SR leukemia
[2] = tested on: RPMI-8226 leukemia
[3] = tested on: OVCAR-8 ovarian
[4] = tested on: OVCAR-4 ovarian
[5] = tested on: SK-OV-3 ovarian
[6] = tested on: IGROV1 ovarian
[7] = tested on: OVCAR-3 ovarian
[8] = tested on: HS 578T breast
[9] = tested on: OVCAR-5 ovarian
[10] = tested on: NCI/ADR-RES ovarian

SMILES	growth [1]	growth [2]	growth [3]	growth [4]	growth [5]	growth [6]	growth [7]	growth [8]	growth [9]	growth [10]
COc1cc(C(=O)c2ccc3c(c2)OCO3)cc(OC)c1OC	19.8% (inactive) and 12% (inactive)	29.6% (inactive) and 34% (inactive)	33.9% (inactive) and 36.5% (inactive)	80.8% (inactive) and 53.9% (inactive)	24.2% (inactive) and 27.7% (inactive)	11.1% (inactive) and 30.7% (inactive)	-38.3% (active) and -26.6% (active)	19.2% (inactive) and -19.2% (active)	–	–
Cc1n[nH]c(=O)n(/N=C\c2c[nH]c3ccccc23)c1=O	108% (inactive)	105% (inactive)	102% (inactive)	96.9% (inactive)	97.2% (inactive)	102% (inactive)	107% (inactive)	108% (inactive)	106% (inactive)	106% (inactive)
CCN1CCN(CCNc2nccc(-c3c(-c4cccc(O)c4)nc4sccn34)n2)S1(=O)=O	59.4% (inactive) and 36.2% (inactive)	69.3% (inactive) and 102% (inactive)	90% (inactive) and 68.3% (inactive)	106% (inactive) and 77.7% (inactive)	38.4% (inactive) and 39.1% (inactive)	54% (inactive) and 57.5% (inactive)	92.9% (inactive) and 86.7% (inactive)	78% (inactive)	–	–
CCN(CC)CCCC(C)Nc1ccnc2cc(Oc3ccccc3)ccc12 (centres undefined)	9.09% (active) and 33.9% (inactive)	68.6% (inactive)	63.1% (inactive) and 77.7% (inactive)	75.2% (inactive) and 92.9% (inactive)	91.2% (inactive) and 97.2% (inactive)	-53.5% (active) and 63.2% (inactive)	83.4% (inactive) and 85.8% (inactive)	69% (inactive)	82.7% (inactive) and 90.8% (inactive)	102% (inactive) and 96.9% (inactive)
NC(=S)NN=C1CCC(C2CCCCC2)CC1 (centres undefined)	125% (inactive)	67.1% (inactive) and 74.9% (inactive)	100% (inactive) and 98.8% (inactive)	33.8% (inactive)	100% (inactive) and 101% (inactive)	98.2% (inactive) and 89.4% (inactive)	83.9% (inactive) and 85.7% (inactive)	79.3% (inactive) and 109% (inactive)	–	96.8% (inactive) and 102% (inactive)
O=C(CCc1ccc(O)cc1)N/N=C/c1cc(Br)ccc1O	26.6% (inactive)	45.2% (inactive)	56.2% (inactive)	34.7% (inactive)	61.2% (inactive)	62.5% (inactive)	44.4% (inactive)	90.3% (inactive)	–	16.7% (inactive)
CCOc1ccc2cc(-c3nn(CC4CCN(C)CC4)c4ncnc(N)c34)ccc2c1	65.4% (inactive) and -27.1% (active)	75.9% (inactive) and 2.42% (active)	94.4% (inactive) and 65.2% (inactive)	91.4% (inactive) and 70.5% (inactive)	83.1% (inactive) and 85.2% (inactive)	81.5% (inactive) and 61.3% (inactive)	97.8% (inactive) and 59.3% (inactive)	79.3% (inactive) and 35.8% (inactive)	88.4% (inactive) and 80.8% (inactive)	93.7% (inactive) and 63.1% (inactive)
CCOC(=O)C(CNc1ccccc1)C(=O)OCC	97% (inactive)	95.1% (inactive)	98.2% (inactive)	107% (inactive)	98.9% (inactive)	101% (inactive)	105% (inactive)	109% (inactive)	–	–
CN1CCN(C2CCN(C(=O)Nc3cc(Oc4ccc(NC(=O)C5(C(=O)Nc6ccc(F)cc6)CC5)c(F)c4)ccn3)CC2)CC1	-22.9% (active) and 58.4% (inactive)	-38.9% (active) and 105% (inactive)	-55% (active) and 91.6% (inactive)	-5.41% (active) and 83.2% (inactive)	-51.1% (active) and 74.6% (inactive)	-58.6% (active) and 55.3% (inactive)	2.87% (active) and 108% (inactive)	56.7% (inactive)	-10.9% (active) and 94.3% (inactive)	13.3% (inactive) and 99.5% (inactive)
N#CC(C#N)=C/C=C/c1cccc([N+](=O)[O-])c1	-3.67% (active) and 3.74% (active)	-16.2% (active) and -9.65% (active)	-22.1% (active) and -35.4% (active)	31.9% (inactive) and 21.2% (inactive)	55.6% (inactive) and 35.8% (inactive)	24% (inactive) and -7.91% (active)	-9.85% (active) and -42.4% (active)	-9.4% (active) and -4.55% (active)	23.1% (inactive) and -10.2% (active)	5.66% (active) and -10.2% (active)
O=C(O)c1cc(C(=O)O)cc([N+](=O)[O-])c1	86.4% (inactive)	108% (inactive)	106% (inactive)	108% (inactive)	–	108% (inactive)	111% (inactive)	112% (inactive)	105% (inactive)	106% (inactive)
COc1c(/C(C)=N/N=c2sc(C(C)=O)nn2-c2ccc(Cl)cc2)c(Oc2ccccc2)c(OC)c2occc12	107% (inactive) and 104% (inactive)	107% (inactive) and 96.3% (inactive)	102% (inactive)	102% (inactive) and 97.9% (inactive)	137% (inactive) and 107% (inactive)	102% (inactive) and 94.5% (inactive)	102% (inactive)	103% (inactive)	104% (inactive) and 97.7% (inactive)	96.5% (inactive) and 99.7% (inactive)
COc1ccc(-c2cn[nH]c2-c2cc(OC)c(OC)c(OC)c2)cc1N	12% (inactive) and 19.5% (inactive)	29.4% (inactive) and 23.7% (inactive)	21.3% (inactive) and 12.9% (inactive)	47.6% (inactive) and 38.8% (inactive)	23% (inactive) and 36.5% (inactive)	37.2% (inactive) and 15.6% (inactive)	-7.09% (active) and -1.14% (active)	39.5% (inactive) and 40% (inactive)	46% (inactive) and 48.7% (inactive)	-5.9% (active) and 4.84% (active)
N=C1N=C(N)CS1	99.2% (inactive)	107% (inactive)	99.9% (inactive)	99.8% (inactive)	109% (inactive)	105% (inactive)	106% (inactive)	109% (inactive)	109% (inactive)	113% (inactive)
CC(=O)c1ccc2c(c1)N(CCCN1CCN(CCO)CC1)c1ccccc1S2	-30.2% (active)	77.6% (inactive) and 10.7% (inactive)	82.5% (inactive) and 72.9% (inactive)	101% (inactive) and 49.8% (inactive)	152% (inactive) and 50.5% (inactive)	–	103% (inactive) and 40.7% (inactive)	87.6% (inactive) and -20.1% (active)	93% (inactive) and 51.6% (inactive)	95.6% (inactive) and 45.8% (inactive)
NS(=O)(=O)c1cc2c(cc1Cl)NC(C(Cl)Cl)NS2(=O)=O (centres undefined)	99.8% (inactive)	96.7% (inactive) and 100% (inactive)	99.2% (inactive) and 95.3% (inactive)	97.4% (inactive) and 114% (inactive)	106% (inactive) and 114% (inactive)	101% (inactive) and 109% (inactive)	119% (inactive) and 126% (inactive)	124% (inactive) and 128% (inactive)	–	–
CCOc1ccc2cc(-c3nn(CC4CCNCC4)c4ncnc(N)c34)ccc2c1	59.3% (inactive) and -25.2% (active)	90.6% (inactive) and -13.2% (active)	92.1% (inactive) and 58.5% (inactive)	55.8% (inactive) and 42.7% (inactive)	91.7% (inactive) and 45.9% (inactive)	92.7% (inactive) and 47.8% (inactive)	101% (inactive) and 74.7% (inactive)	83.8% (inactive) and 22.1% (inactive)	–	–
CC(O)(CC(=O)CC(=O)c1ccccc1)c1ccccc1 (centres undefined)	110% (inactive) and 103% (inactive)	106% (inactive) and 88.9% (inactive)	106% (inactive) and 102% (inactive)	69.9% (inactive) and 118% (inactive)	115% (inactive) and 114% (inactive)	91.9% (inactive) and 103% (inactive)	97.6% (inactive) and 99% (inactive)	102% (inactive)	–	–
